Test [1] can be described thus: signal quenchers or enhancers, Cy5 substrate/SSB – biochemical, NIH Clinical Collection, E. coli SSB, artefact control for HCV NS3 helicase inhibitor project (AID 743268). Conditions: Cy5-oligo bound E. coli SSB, fluorescence interference.
The subject of test [2] is Hepatitis C virus NS3 helicase. Briefly: blockers of NS3h binding to DNA – biochemical, fluorescence polarization, NIH Clinical Collection, primary screen (AID 743270). Conditions: NS3 helicase binding to Cy5-dT15 DNA, stronger effect = higher value, concentration not given here.
Test [3] deals with Single-stranded DNA-binding protein (Escherichia coli (strain K12)) (UniProt P0AGE0). Briefly: SSB-ssDNA binding inhibitors – biochemical, fluorescence polarization, NIH Clinical Collection, counter-screen for HCV NS3 helicase inhibitor project (AID 743271; in the data active = inhibition above about 28%). The note with it: E. coli SSB-DNA binding, stronger effect = higher value, concentration not given here.
The nature of test [4]: compounds distorting NS3 helicase fluorescence signal – biochemical, NIH Clinical Collection, artefact control for HCV NS3 helicase inhibitor project (AID 743272).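 Note: HCV NS3 helicase with a Cy5 labelled single stranded DNA probe.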 The note with it: fluorescence interference counterscreen, HCV NS3 helicase assay; stronger effect = lower value.
Test [5] in a line: Wnt pathway potentiators raising nuclear beta-catenin – imaging, WNT3A-conditioned medium, mouse C2C12, NPC library, primary screen (AID 1117326; in the data active = nuclear beta-catenin stimulation mostly above about 4.2%, no sharp cut-off; inactive = mostly below about 10%). The note with it: stronger effect = higher value.
A short description of test [6]: stimulators of insulin release from INS-1E, primary screen, cell-based, 5 mM glucose, NPC library (AID 1117329;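 active = compound raises insulin release from rat beta cells at 5 mM glucose, no numeric limit stated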). The note with it: rat INS-1E insulin secretion, at 10 µM, stronger effect = higher value.
A short description of test [7]: growth inhibition of GSK3B-pretreated HCT116 cells – cell-based, CellTiter-Glo, 0.2 to 20 µM (AID 1117336;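 active = compounds lowering colon cancer cell viability after pretreatment blocking the GSK3B kinase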). The note with it: HCT116 viability after GSK3B inhibitor, at 20 µM, stronger effect = higher value.
A short description of test [8]: inhibition of endothelial tube formation, primary screen, imaging, VEGF stimulated, CD31 staining, tube area, NPC library (AID 1117340;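 active = compound that reduces growth-factor-driven endothelial tube area in a mixed cell culture, no cutoff stated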). The note with it: VEGF-stimulated ADSC/ECFC co-culture, at 10 µM, stronger effect = higher value.
Test [9] is described as follows: GLP1 release stimulators, primary, NCI-H716, NPC library (AID 1117341;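 active = compound raises GLP1 secretion from the human gut endocrine cells, with no numeric limit stated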). Conditions: NCI-H716 cells, at 10 µM, stronger effect = higher value.
A short description of test [10]: HCT116 colon cancer cell growth inhibition, primary screen, CellTiter-Glo luminescence, NPC library (AID 1117342;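 active = compounds that lower survival of HCT116 colon cancer cells in the luminescence readout, no numeric limit stated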). Conditions: at 20 µM (top of the series).
Test [11] in a line: reduced SW480 viability measured with CellTiter-Glo, NPC library, primary (AID 1117343;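 active = compounds that lower viability of the colon cancer cells in the luminescence readout, with no numeric limit stated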). The note with it: CellTiter-Glo luminescence; at 20 µM (top of the series).
A short description of test [12]: NPC library primary testing for decreased DLD-1 cell viability via CellTiter-Glo (AID 1117346;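 active = compounds that lower survival of DLD-1 colon cancer cells in the luminescence readout, no cutoff given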). Conditions: DLD-1 viability, CellTiter-Glo luminescence; at 20 µM (top of the series).
The target of test [13] is 6-phosphogluconate dehydrogenase, decarboxylating (Homo sapiens) (UniProt P52209). Briefly: inhibition of human phosphogluconate dehydrogenase – biochemical, recombinant enzyme, NADPH absorbance, primary screen (AID 1159550;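 active = at least 20% inhibition of 6-phosphogluconate dehydrogenase activity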). The note with it: recombinant 6PGD, NADPH absorbance 341 nm; at 10 µM; stronger effect = higher value.
6-phosphogluconate dehydrogenase, decarboxylating (Homo sapiens), sequence (P52209 whole entry, looked up): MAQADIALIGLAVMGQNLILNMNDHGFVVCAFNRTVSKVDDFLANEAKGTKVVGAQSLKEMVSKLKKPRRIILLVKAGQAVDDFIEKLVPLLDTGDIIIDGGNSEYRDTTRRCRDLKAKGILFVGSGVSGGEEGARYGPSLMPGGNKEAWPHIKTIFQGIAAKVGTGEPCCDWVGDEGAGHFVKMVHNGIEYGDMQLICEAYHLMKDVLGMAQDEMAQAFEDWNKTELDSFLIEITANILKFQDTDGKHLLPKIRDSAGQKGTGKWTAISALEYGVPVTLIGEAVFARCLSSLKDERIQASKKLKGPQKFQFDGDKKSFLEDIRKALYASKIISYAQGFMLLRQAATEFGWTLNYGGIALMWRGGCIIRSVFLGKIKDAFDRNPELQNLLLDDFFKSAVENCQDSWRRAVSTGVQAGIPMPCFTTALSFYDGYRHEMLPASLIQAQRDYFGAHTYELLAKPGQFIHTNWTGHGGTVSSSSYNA
Test [14] can be described thus: EMT-state selective cytotoxicity in co-culture – imaging, PC-3E GFP, TEM4-18 mCherry, primary screen (AID 1345086;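 active = compounds killing one labelled cell type while sparing the other, by normalised counts and ratio limits, not self-fluorescent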;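 for all read-outs here: cells exposed to compound for 72 h before imaging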;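 for red/green cell ratio (normalised): normalised mesenchymal count divided by normalised epithelial count so high means epithelial killing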). Conditions: PC-3E GFP / TEM4-18 mCherry co-culture, imaging cell counts, at 1 µM; for red/green cell ratio (normalised): actives lie on both sides, counts scaled to control wells, 1 = unselective.
Test [15] is described as follows: MELAS cybrid and Rieske KO viability enhancers – cell-based, MELAS cybrids, Rieske KO mouse fibroblasts, CellTiter-Glo, primary screen (AID 1508586;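 active = mean z-score across replicates of 1.96 or higher in either the MELAS or the Rieske mutant cell line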;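 note: z relative to plate mean and SD of compound and empty wells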). Conditions: low glucose.
Test [16] has as its target NAD(+) hydrolase SARM1 (Homo sapiens) (UniProt Q6SZW1). Briefly: blocking NAD cleavage by SARM1 SAM-TIR – cell lysate, NAD-Glo luminescence (AID 1508614;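 active = compound whose remaining NAD level is above about 45 nM, limit read from the data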;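 note: higher remaining NAD means stronger inhibition of SARM1 NADase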). Conditions: SAM-TIR HEK293T lysate NADase, at 1 µM, stronger effect = higher value.
The target in test [17] is Mitogen-activated protein kinase 7 (Homo sapiens) (UniProt Q13164). Briefly: Gal4-ERK5 driven luciferase induction – cell-based, HTS, primary screen (AID 1508626;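 active = luciferase signal above three times the same-plate solvent-only control wells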;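 note: luciferase driven by Gal4-ERK5 fusion binding five Gal4 sites before minimal TATA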). Conditions: HeLa Gal4-ERK5 transactivation, 18 h, at 5 µM, stronger effect = higher value.
Mitogen-activated protein kinase 7 (Homo sapiens), sequence (Q13164 whole entry, looked up, the tested form may be a part): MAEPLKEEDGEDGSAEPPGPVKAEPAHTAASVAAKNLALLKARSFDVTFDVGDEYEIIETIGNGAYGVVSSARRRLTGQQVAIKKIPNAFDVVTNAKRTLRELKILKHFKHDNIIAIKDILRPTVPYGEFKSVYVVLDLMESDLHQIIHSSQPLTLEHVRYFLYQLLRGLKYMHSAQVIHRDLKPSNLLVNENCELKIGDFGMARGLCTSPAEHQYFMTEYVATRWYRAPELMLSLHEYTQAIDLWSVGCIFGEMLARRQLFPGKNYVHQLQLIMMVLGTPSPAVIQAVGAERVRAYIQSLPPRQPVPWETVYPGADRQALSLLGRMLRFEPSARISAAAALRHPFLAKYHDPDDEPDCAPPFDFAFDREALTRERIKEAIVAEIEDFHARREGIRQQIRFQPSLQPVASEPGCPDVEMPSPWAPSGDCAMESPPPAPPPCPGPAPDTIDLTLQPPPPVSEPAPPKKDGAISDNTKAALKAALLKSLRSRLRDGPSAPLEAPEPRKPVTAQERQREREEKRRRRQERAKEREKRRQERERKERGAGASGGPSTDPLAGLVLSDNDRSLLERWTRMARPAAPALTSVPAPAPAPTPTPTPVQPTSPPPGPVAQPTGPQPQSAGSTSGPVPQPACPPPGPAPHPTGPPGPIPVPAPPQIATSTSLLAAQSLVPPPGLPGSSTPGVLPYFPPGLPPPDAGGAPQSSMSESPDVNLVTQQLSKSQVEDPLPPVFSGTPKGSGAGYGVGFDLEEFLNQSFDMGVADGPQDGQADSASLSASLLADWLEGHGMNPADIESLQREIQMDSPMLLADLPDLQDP
In test [18] the test system is F380Y. Briefly: BK channel mutant inhibitors and activators – cell-based, U2OS BacMam, thallium flux, beta subunits, selectivity assay, profiling panel (AID 1259406;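 active = thallium flux through the channel raised or lowered by more than 3 SD from vehicle-only wells, actives on both sides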;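 note: initial slope of Thallos dye fluorescence rise after thallium is added; log ratio against the mean of 0.3% DMSO vehicle wells on the same plate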). Conditions: U2OS BacMam BK variants, at 30 µM.
Test [19] is described as follows: P. berghei load reduction in hepatocytes – cell-based, HepG2, luciferase luminescence, HepG2 viability, primary screen (AID 624349; in the data active = parasite load remaining mostly below about 12%, no sharp cut-off; inactive = mostly above about 10%;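 note: 100% = mean of DMSO negative control wells on the same plate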). Conditions: P. berghei liver stage in HepG2, luciferase luminescence, concentration not given here; parasite load remaining: stronger effect = lower value; viability: measured here: HepG2 viability without parasites.
A short description of test [20]: viability loss with induced miR-34 in A549 – imaging, A549 dox-inducible miR-34, nuclei and caspase counts, primary screen (AID 1347080;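 active = compounds whose cell count with miR-34 switched on is under 0.7 times the count with it off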). The note with it: A549 miR-34 inducible, Hoechst nuclei count, 48 h.
[21] abbreviates: measured here: epithelial PC-3E GFP cell survival.
Setting [22] is: measured here: mesenchymal TEM4-18 mCherry cell survival.
Where [23] appears, read: MELAS cybrid survival, CellTiter-Glo 48 h, stronger effect = higher value.
[24] abbreviates: Rieske KO mouse fibroblast survival, CellTiter-Glo 72 h.
Where [25] appears, read: stronger effect = lower value, cell number ratio, induced over uninduced.
Setting [26] is: measured here: relative caspase fold change +Dox/-Dox.
The mark [27] stands for this setting: measured here: total cells with miR-34 induction, stronger effect = lower value.
Setting [28] is: measured here: total cells without miR-34 induction.

SMILES strings stand for the structures. Several values for one entry are separate records, joined by “and”; a condition that tells them apart may be missing. Identical values can stand only once. Activity calls are given as the source filed them. Unless noted, the rule behind the calls is not given here.

NAD(+) hydrolase SARM1 (Homo sapiens), sequence (Q6SZW1 whole entry, looked up, the tested form may be a part): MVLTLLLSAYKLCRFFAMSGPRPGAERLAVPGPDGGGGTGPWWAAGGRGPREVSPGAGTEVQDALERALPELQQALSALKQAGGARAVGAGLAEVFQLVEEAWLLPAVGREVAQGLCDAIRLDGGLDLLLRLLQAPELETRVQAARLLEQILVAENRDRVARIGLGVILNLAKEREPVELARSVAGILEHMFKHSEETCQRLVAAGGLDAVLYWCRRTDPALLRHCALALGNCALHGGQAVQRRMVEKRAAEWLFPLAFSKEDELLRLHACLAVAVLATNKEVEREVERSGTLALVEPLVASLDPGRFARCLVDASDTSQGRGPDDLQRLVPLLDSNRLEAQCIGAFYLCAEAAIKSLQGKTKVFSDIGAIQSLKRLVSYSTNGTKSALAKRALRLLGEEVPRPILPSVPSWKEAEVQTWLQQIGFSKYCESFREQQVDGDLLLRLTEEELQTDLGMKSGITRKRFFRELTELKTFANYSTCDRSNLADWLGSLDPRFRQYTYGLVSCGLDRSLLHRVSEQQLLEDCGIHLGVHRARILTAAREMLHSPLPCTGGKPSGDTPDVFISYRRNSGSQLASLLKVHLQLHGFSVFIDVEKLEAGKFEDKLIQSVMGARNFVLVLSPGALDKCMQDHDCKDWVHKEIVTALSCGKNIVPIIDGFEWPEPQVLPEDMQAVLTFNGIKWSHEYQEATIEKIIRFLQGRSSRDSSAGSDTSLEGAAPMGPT

As to `c1ccc(-c2ccc(C(c3ccccc3)n3ccnc3)cc2)cc1` (stereo not drawn), the values for the fluorescence ratio in test [1] and in test [4] were 1.01 (inactive) and 1.04 (inactive), respectively. Besides, the inhibition in test [2] is 12.3% (inactive); in test [3], 8.37% (inactive); in test [13] it was 12.4% (inactive). The nuclear beta-catenin stimulation in test [5] (at 10 µM) was -0.1% (inactive); in test [5] (stimulation, at 2 µM) it was 0.5%. Moreover, the insulin secretion stimulation in test [6] was 0.3% (inactive). Further, in test [7], the viability decrease is 99.7% (active). The tube area decrease in test [8] is 23.9% (inactive). Further, the GLP1 secretion stimulation in [9] was 8.2% (inactive). Besides, the inhibition of viability in [10] is 101% (active). Moreover, the values for the viability decrease (inhibition) in [11] and in test [12] were 141% (active) and 104% (active), respectively. For the same compound, the red/green cell ratio (normalised) in [14] was 1.06 (inactive). Moreover, the normalised cell number in [14] (setting [21]) is 0.98; in [14] (setting [22]), 1.04. For the same compound, the z-score in test [15] (setting [23]) is -0.456 (inactive) and -0.0732 (inactive) and 0.0643 (inactive); in test [15] (setting [24]) it was -0.196 and 0.568 and 0.472. In addition, the remaining NAD in [16] is 10 nM (inactive). In addition, the luciferase signal in test [17] was 56 AU (inactive). Also, the log fold change Tl+ flux in [18] is -0.00418 (inactive).

Consider `Cc1cccc(Nc2ccncc2S(=O)(=O)NC(=O)NC(C)C)c1`, for which, in [19], the parasite load remaining was 136% (inactive) and 72.2% (inactive) and 143% (inactive). Further, the viability in [19] is 83% and 88.5% and 82%. In addition, the results for the fluorescence ratio in test [1] and in test [4] were 1.01 (inactive) and 1.02 (inactive), respectively. In addition, the inhibition is -1.19% (inactive) in test [2], -0.1% (inactive) in test [3] and -8.28% (inactive) in test [13]. The nuclear beta-catenin stimulation in test [5] (at 10 µM) is -1.1% (inactive); in [5] (stimulation, at 2 µM), -0.1%. Further, the insulin secretion stimulation in [6] is 5% (inactive). In test [7], the viability decrease was -8.2% (inactive). The tube area decrease in test [8] was -9.9% (inactive). In [9], the GLP1 secretion stimulation was -2% (inactive). For the same compound, the inhibition of viability in test [10] is -1.7% (inactive). Further, the figures for the viability decrease (inhibition) in [11] and in test [12] were -0.7% (inactive) and -9.6% (inactive), respectively. For the same compound, the fold change is 0.955 (inactive) and 0.95 (inactive) in test [20] (setting [25]); 0.599 and 1.15 in test [20] (setting [26]). The cell count in [20] (setting [27]) is 8770 and 10100; in [20] (setting [28]), 9180 and 10600. The z-score in test [15] (setting [23]) was -0.921 (inactive); in test [15] (setting [24]), -0.333. Besides, the remaining NAD in test [16] was 10 nM (inactive). For the same compound, the log fold change Tl+ flux in test [18] is 0.0355 (inactive).

As for `Cc1cccc(Nc2ccccc2C(=O)O)c1C`, the fluorescence ratio was 1 (inactive) in [1] and 0.91 (inactive) in test [4]. For the same compound, the inhibition in test [2] is -5% (inactive); in test [3], 1.05% (inactive); in test [13] it was 17.3% (inactive). The nuclear beta-catenin stimulation was 0.8% (inactive) in test [5] (at 10 µM) and 0.4% in test [5] (stimulation, at 2 µM). Also, the insulin secretion stimulation in test [6] was -1.6% (inactive). For the same compound, in [7], the viability decrease was -0.3% (inactive). Also, the tube area decrease in test [8] is 18% (inactive). For the same compound, in test [9], the GLP1 secretion stimulation is -0.1% (inactive). For the same compound, the inhibition of viability in test [10] is -21% (inactive). In addition, the viability decrease (inhibition) in [11] was 29.6% (inactive); in [12], 2.25% (inactive). Moreover, in [14], the red/green cell ratio (normalised) is 0.92 (inactive). Also, the normalised cell number in test [14] (setting [21]) was 1.18; in [14] (setting [22]), 1.08. The z-score in test [15] (setting [23]) was -0.21 (inactive) and 0.386 (inactive) and -0.378 (inactive); in [15] (setting [24]) it was -0.308 and -0.333 and -1.12. Further, the remaining NAD in test [16] was 10 nM (inactive). The luciferase signal in [17] is 232 AU (inactive). In [18], the log fold change Tl+ flux is 0.0635 (inactive).

In the case of `C[C@H](CCC(=O)O)[C@H]1CC[C@H]2[C@@H]3C(=O)C[C@@H]4CC(=O)CC[C@]4(C)[C@H]3CC(=O)[C@]12C`, the parasite load remaining in [19] was 41.4% (inactive) and 59.6% (inactive). The viability in [19] was 47.4% and 73.1%. Besides, the fluorescence ratio in [1] is 0.97 (inactive); in test [4], 0.9 (inactive). The inhibition is 3.28% (inactive) in [2]; 2.76% (inactive) in test [3]; -0.558% (inactive) and -4.79% (inactive) in test [13]. Moreover, the nuclear beta-catenin stimulation was -0.3% (inactive) in [5] (at 10 µM) and 0% in test [5] (stimulation, at 2 µM). In addition, in [6], the insulin secretion stimulation is 1.3% (inactive). The viability decrease in test [7] is -1% (inactive). The tube area decrease in test [8] is 15.1% (inactive). For the same compound, the GLP1 secretion stimulation in test [9] was 0.2% (inactive). Moreover, the inhibition of viability in [10] is -5.2% (inactive). For the same compound, the viability decrease (inhibition) in test [11] was 5.6% (inactive); in test [12], -16% (inactive). In addition, the fold change was 0.903 (inactive) in test [20] (setting [25]) and 1.51 in test [20] (setting [26]). In addition, the results for the cell count in [20] (setting [27]) and in test [20] (setting [28]) were 9210 and 10200, respectively. In addition, the z-score in test [15] (setting [23]) was 1.02 (inactive); in test [15] (setting [24]), 0.185. Besides, the remaining NAD in [16] is 10 nM (inactive). Further, the luciferase signal in test [17] was 100 AU (inactive) and 64 AU (inactive). In addition, the log fold change Tl+ flux in test [18] is -0.0147 (inactive).
